Assay results taken from PubChem BioAssay (Tox21).
Results filed as inconclusive are left out. A call without a number means that no potency is given here. Values without a mark were called inactive. The source made the active and inactive calls. Unless noted, calls come from the whole dose curve; as a rule, active = well fitted curve in the direction sought with a large enough effect in the repeat runs; inconclusive = weak or mixed curves; inactive = no such curve, though single readings can be large; an effect the other way counts as inactive or inconclusive.

Key:
[1] = qHTS assay to identify small molecule agonists of the RXR signaling pathway - cell viability counter screen (AID 1159529);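 note: HEK 293T cells carrying an RXR-alpha UAS beta-lactamase reporter; series mostly up to about 77 µM; nearly all actives have a fitted effect of over 50% in size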
Procedure, shortened: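 Counter screen: CellTiter-Glo luminescence. Cells: RXR-alpha-UAS-bla HEK 293T. Medium: 2% charcoal-stripped FBS. Treatment: 16 h, 37 C. Reagent incubation: 30 min, RT.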

[2] = qHTS assay to identify small molecule antagonists of the retinoid acid receptor (RAR) signaling pathway - cell viability counter screen (AID 1159551); note: nearly all actives have a fitted effect of over 35% in size
Procedure, shortened: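 Following overnight attachment, C3RL4 reporter cells received DMSO-dissolved compounds and then retinol (1 uM final). Six hours later at 37 C, ATP content was measured by CellTiter-Glo luminescence.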

[3] = qHTS assay to identify small molecule antagonists of the retinoic acid receptor (RAR) signaling pathway (AID 1159552; note: nearly all actives have a fitted effect of over 50% in size)
Procedure, shortened: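 Antagonism of retinol-induced RARE reporter activity was measured in C3RL4 cells. Exposure to compounds and 1 uM final retinol lasted 6 hr at 37 C, with luminescence as endpoint.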

[4] = qHTS assay to identify small molecule agonists of the retinoic acid receptor (RAR) signaling pathway (AID 1159553); note: potency is the fitted concentration of half-maximal effect
Procedure, shortened: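 Cell line C3RL4, RARE luciferase reporter. Treatment: compounds in DMSO, 6 hr, 37 C, 5% CO2, after overnight plating. Detection: luminescence, 30 min RT after reagent.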

[5] = qHTS assay to identify small molecule antagonists of the estrogen related receptor (ERR) signaling pathway from Tox21 library - cell viability counter screen (AID 1224834); note: nearly all actives have a fitted effect of over 30% in size
Procedure, shortened: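 Viability readout (CellTiter-Fluor fluorescence, 30 min at 37 C) multiplexed with the ERR assay; cells treated 17.5 h at 37 C with compounds delivered in DMSO.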

[6] = target: Luciferin 4-monooxygenase (Photinus pyralis) (UniProt P08659); assay: qHTS assay to identify small molecule inhibitors of firefly luciferase (AID 1224835); note: nearly all actives have a fitted effect of over 25% in size; note: potency is the fitted concentration of half-maximal effect
Procedure, shortened: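 Inhibition of purified Photinus luciferase is measured by luminescence. Substrate levels (D-luciferin, ATP) sit at their KM values. Each compound is tested in a concentration series.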

[7] = qHTS assay to identify small molecule agonists of the constitutive androstane receptor (CAR) signaling pathway - cell viability counter screen (AID 1224836); note: series mostly up to about 92 µM; nearly all actives have a fitted effect of over 45% in size
Procedure, shortened: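 Double-stable HepG2 hepatoma cells (hCAR plus CYP2B6-2.2kb) are treated for 23 h at 37 C with test compounds in 15-point concentration series. PK11195 at 0.75 uM final is co-added. Cell viability is quantified by CellTiter-Fluor.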

[8] = qHTS assay to identify small molecule antagonists of the constitutive androstane receptor (CAR) signaling pathway - cell viability counter screen (AID 1224837); note: series mostly up to about 92 µM; nearly all actives have a fitted effect of over 45% in size
Procedure, shortened: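 Fluorescence from CellTiter-Fluor served as the viability signal. Human hepatoma HepG2 cells stably bearing hCAR and CYP2B6-2.2kb received compound plus CITCO (50 nM final) for 23 hr.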

[9] = target: Nuclear receptor subfamily 1 group I member 3 (Homo sapiens) (UniProt Q14994); assay: qHTS assay to identify small molecule antagonists of the constitutive androstane receptor (CAR) signaling pathway (AID 1224838);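 note: HepG2 cells stably expressing hCAR with CYP2B6 luciferase reporter stimulated by CITCO; nearly all actives have a fitted effect of over 40% in size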
Procedure, shortened: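 Quantitative HTS in double-stable HepG2-CYP2B6-hCAR cells. After 4 h plating, cells get compound (15 concentrations) and CITCO at 50 nM final, incubate 24 h at 37 C, then ONE-Glo luminescence is read.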

[10] = target: Nuclear receptor subfamily 1 group I member 3 (Homo sapiens) (UniProt Q14994); assay: qHTS assay to identify small molecule agonists of the constitutive androstane receptor (CAR) signaling pathway (AID 1224839);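 note: HepG2 cells stably carrying human CAR and a CYP2B6 luciferase reporter; series mostly up to about 92 µM; nearly all actives have a fitted effect of over 15% in size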
Procedure, shortened: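 Readout: firefly luciferase luminescence via ONE-Glo. System: HepG2 double-stable for hCAR and CYP2B6-2.2kb. Conditions: 15-point compound titration, PK11195 at 0.75 uM final, 24 h incubation.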

[11] = qHTS assay to identify small molecule antagonists of the estrogen related receptor signaling pathway with the pleiotropic PPARgamma coactivator (PGC) from Tox21 10K library - cell viability counter screen (AID 1224840; active = well fitted cell-killing curve with a large enough effect in the repeat runs, not every such curve was filed as active; note: nearly all actives have a fitted effect of over 40% in size)
Procedure, shortened: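 Compounds in DMSO, alongside positive and negative controls, were pinned onto PGC/ERR cells (2,000 per well). Exposure lasted 17.5 hours at 37 C, followed by a 30-minute CellTiter-Fluor incubation and fluorescence reading.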

[12] = target: Thyrotropin receptor (Homo sapiens) (UniProt P16473); assay: qHTS assay to identify small molecule agonists of the thyroid stimulating hormone receptor (TSHR) signaling pathway (AID 1224843; calls by dose curve; note: nearly all actives have a fitted effect of over 45% in size)
Procedure, shortened: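 HEK293 cells stably bearing the thyrotropin receptor were plated at 800 cells/well and challenged with compound (30 min, RT). Accumulated cAMP was quantified via cAMP-d2 competing for cryptate-tagged antibody.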

[13] = qHTS assay to identify small molecule agonists of H2AX (AID 1224845; active = well fitted activation curve with a large enough effect in the signal ratio in the repeat runs, not every such curve was filed as active; the % refers to the signal ratio)
Procedure, shortened: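 Phospho-H2AX Ser139 measured by HTRF (ex 320 nm; em 665 and 620 nm) after 24 hr antibody incubation. Compounds, 15 concentrations, 0.76% DMSO, were applied to CHO-K1 cells for 3hr at 37C before lysis.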

[14] = qHTS assay to identify small molecule agonists of the hypoxia (HIF-1) signaling pathway (AID 1224846; active = well fitted activation curve with a large enough effect in the signal ratio in the repeat runs, not every such curve was filed as active; the % refers to the signal ratio)
Procedure, shortened: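 Measured by blue/green FRET after loading CCF4-AM: beta-lactamase expressed from a hypoxia response element in ME-180 cells. Test agents were delivered in DMSO and left 17 hrs; cells had been plated 5 hrs earlier in low-serum (0.5% dialyzed FBS) medium.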

[15] = qHTS assay to identify small molecule agonists of H2AX - cell viability counter screen (AID 1224847; calls by dose curve;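 note: wild-type CHO-K1 cells; top concentration of the series differs between compounds; nearly all actives have a fitted effect of over 30% in size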)
Procedure, shortened: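 For this counter screen, overnight-attached CHO-K1 cells received test compounds (15 concentrations, 0.76% DMSO final); 3 hr later at 37C, CellTiter-Glo reagent was added and luminescence recorded after 30 min at room temperature.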

[16] = qHTS RealTime-Glo MT Cell Viability Assay in HepG2 cells - 24 hour (AID 1224867); note: nearly all actives have a fitted effect of over 50% in size
Procedure, shortened: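 Viability was tracked continuously by NanoLuc luminescence from prosubstrate reduced by living HepG2 cells, at successive time points over 40 h of compound exposure. Cells with reagent were preincubated 5 h at 37 °C before compound addition.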

[17] = qHTS assay to identify small molecule agonists of the hypoxia (HIF-1) signaling pathway - cell viability counter screen (AID 1224844; calls by dose curve; note: nearly all actives have a fitted effect of over 50% in size)
Procedure, shortened: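 Luminescent ATP content (CellTiter-Glo, 30 min, room temperature) served as the viability measure in HRE-bla ME-180 cells exposed to compounds for 17 hrs in low-serum medium (0.5% dialyzed FBS).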

Chain of Nuclear receptor subfamily 1 group I member 3 (Homo sapiens) (Q14994 whole entry, looked up): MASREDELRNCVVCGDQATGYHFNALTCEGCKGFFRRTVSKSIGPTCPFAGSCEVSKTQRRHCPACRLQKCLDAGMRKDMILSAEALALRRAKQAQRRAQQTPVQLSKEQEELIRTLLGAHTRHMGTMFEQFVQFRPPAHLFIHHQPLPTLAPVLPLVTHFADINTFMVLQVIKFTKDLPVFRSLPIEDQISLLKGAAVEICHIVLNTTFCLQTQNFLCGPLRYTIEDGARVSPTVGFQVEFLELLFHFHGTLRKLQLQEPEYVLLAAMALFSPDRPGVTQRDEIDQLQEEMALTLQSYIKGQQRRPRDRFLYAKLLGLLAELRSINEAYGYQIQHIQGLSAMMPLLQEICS
Chain of Luciferin 4-monooxygenase (Photinus pyralis) (P08659 whole entry, looked up): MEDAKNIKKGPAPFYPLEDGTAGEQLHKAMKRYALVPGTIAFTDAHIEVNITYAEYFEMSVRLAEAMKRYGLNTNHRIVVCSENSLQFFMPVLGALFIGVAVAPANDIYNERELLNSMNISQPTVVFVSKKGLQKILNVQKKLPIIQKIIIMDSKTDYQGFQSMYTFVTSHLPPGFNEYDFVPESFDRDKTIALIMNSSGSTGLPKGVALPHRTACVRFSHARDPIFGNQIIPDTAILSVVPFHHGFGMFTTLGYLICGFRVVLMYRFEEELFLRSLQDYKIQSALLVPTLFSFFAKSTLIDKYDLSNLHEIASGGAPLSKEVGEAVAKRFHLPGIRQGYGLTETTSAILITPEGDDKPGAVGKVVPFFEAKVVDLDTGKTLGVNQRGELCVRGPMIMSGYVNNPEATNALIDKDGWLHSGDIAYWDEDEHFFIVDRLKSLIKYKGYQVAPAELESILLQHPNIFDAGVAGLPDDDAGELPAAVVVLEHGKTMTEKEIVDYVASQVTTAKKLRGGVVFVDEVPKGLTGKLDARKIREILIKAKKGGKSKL
Chain of Thyrotropin receptor (Homo sapiens) (P16473 whole entry, looked up): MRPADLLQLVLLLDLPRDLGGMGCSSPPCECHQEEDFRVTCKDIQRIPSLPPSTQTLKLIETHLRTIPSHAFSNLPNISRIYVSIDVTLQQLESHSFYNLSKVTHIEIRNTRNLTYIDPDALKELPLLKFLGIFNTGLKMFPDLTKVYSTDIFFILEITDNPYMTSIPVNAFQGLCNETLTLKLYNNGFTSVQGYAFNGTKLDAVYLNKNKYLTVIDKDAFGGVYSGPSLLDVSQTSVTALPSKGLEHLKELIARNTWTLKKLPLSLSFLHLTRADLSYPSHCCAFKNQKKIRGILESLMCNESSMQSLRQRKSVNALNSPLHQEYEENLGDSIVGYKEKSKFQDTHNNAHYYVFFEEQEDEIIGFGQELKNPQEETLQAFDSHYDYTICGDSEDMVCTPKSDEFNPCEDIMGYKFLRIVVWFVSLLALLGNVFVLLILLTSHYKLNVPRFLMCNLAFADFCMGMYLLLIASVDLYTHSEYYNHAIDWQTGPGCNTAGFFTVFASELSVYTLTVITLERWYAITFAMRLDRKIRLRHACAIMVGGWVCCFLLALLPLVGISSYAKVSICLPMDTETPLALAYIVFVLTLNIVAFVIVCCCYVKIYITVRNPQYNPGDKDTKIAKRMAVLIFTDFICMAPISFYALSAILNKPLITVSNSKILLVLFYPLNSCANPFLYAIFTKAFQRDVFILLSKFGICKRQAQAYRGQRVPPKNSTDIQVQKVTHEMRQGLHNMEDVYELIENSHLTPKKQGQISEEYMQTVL

O/N=C/C=N/O
outcome [1]: inactive | outcome [2]: inactive | outcome [3]: inactive | Potency [4]: inactive | outcome [5]: inactive | Potency [6]: inactive | outcome [7]: inactive | outcome [8]: inactive | Potency [9]: inactive | Potency [10]: inactive | outcome [11]: inactive | outcome [12]: inactive | outcome [13]: inactive | outcome [14]: inactive | outcome [15]: inactive | outcome [16]: inactive

CCCCCCCCCOC(=O)CCCCC(=O)OCCCCCCC
outcome [1]: inactive | outcome [2]: inactive | outcome [3]: inactive | Potency [4]: inactive | outcome [5]: inactive | Potency [6]: inactive | outcome [7]: inactive | outcome [8]: inactive | Potency [9]: inactive | Potency [10]: inactive | outcome [11]: inactive | outcome [12]: inactive | outcome [17]: inactive | outcome [13]: inactive | outcome [14]: inactive | outcome [16]: inactive

COc1cc2c(cc1OC)CN(C(=O)[C@H](C)N[C@@H](CCc1ccccc1)C(=O)O)[C@H](C(=O)O)C2
outcome [1]: inactive | outcome [2]: inactive | outcome [3]: inactive | Potency [4]: inactive | outcome [5]: inactive | Potency [6]: inactive | outcome [7]: inactive | outcome [8]: inactive | Potency [9]: inactive | Potency [10]: inactive | outcome [11]: inactive | outcome [12]: inactive | outcome [17]: inactive | outcome [14]: inactive | outcome [15]: inactive | outcome [16]: inactive

CCCCCCCCCCCCCCCCCC#N
outcome [1]: inactive | outcome [2]: inactive | outcome [3]: inactive | Potency [4]: inactive | outcome [5]: inactive | Potency [6]: inactive | outcome [7]: inactive | outcome [8]: inactive | Potency [9]: inactive | Potency [10]: inactive | outcome [11]: inactive | outcome [12]: inactive | outcome [13]: inactive | outcome [14]: inactive | outcome [15]: inactive | outcome [16]: inactive

CCCCCCCCCCOC(C)=O
outcome [1]: inactive | outcome [2]: inactive | outcome [3]: inactive | Potency [4]: inactive | outcome [5]: inactive | Potency [6]: inactive | outcome [7]: inactive | outcome [8]: inactive | Potency [9]: inactive | Potency [10]: inactive | outcome [11]: inactive | outcome [12]: inactive | outcome [17]: inactive | outcome [13]: inactive | outcome [14]: inactive | outcome [15]: inactive | outcome [16]: inactive

Cc1ccnc(N)c1
outcome [1]: inactive | outcome [2]: inactive | outcome [3]: inactive | Potency [4]: inactive | outcome [5]: inactive | Potency [6]: inactive | outcome [7]: inactive | outcome [8]: inactive | Potency [9]: inactive | Potency [10]: inactive | outcome [11]: inactive | outcome [12]: inactive | outcome [17]: inactive | outcome [14]: inactive | outcome [15]: inactive | outcome [16]: inactive

CC(C)CCOC(=O)c1ccccc1
outcome [1]: inactive | outcome [2]: inactive | outcome [3]: inactive | Potency [4]: inactive | outcome [5]: inactive | Potency [6]: 71 µM (active) | outcome [7]: inactive | outcome [8]: inactive | Potency [9]: inactive | Potency [10]: inactive | outcome [11]: inactive | outcome [12]: inactive | outcome [17]: inactive | outcome [13]: inactive | outcome [14]: inactive | outcome [15]: inactive | outcome [16]: inactive

O=C(O)CNC(=O)CNC(=O)CNC(=O)CSC(=O)c1ccccc1
outcome [1]: inactive | outcome [2]: inactive | outcome [3]: inactive | Potency [4]: inactive | outcome [5]: inactive | Potency [6]: inactive | outcome [7]: inactive | outcome [8]: inactive | Potency [9]: inactive | Potency [10]: inactive | outcome [11]: inactive | outcome [12]: inactive | outcome [13]: inactive | outcome [14]: inactive | outcome [15]: inactive | outcome [16]: inactive

CCC[C@@H]1C[C@@H](C(=O)N[C@@H]([C@H]2O[C@H](SC)[C@H](O)[C@@H](O)[C@H]2O)[C@@H](C)O)N(C)C1
outcome [1]: inactive | outcome [2]: inactive | outcome [3]: inactive | Potency [4]: inactive | outcome [5]: inactive | Potency [6]: inactive | outcome [7]: inactive | outcome [8]: inactive | Potency [9]: inactive | Potency [10]: inactive | outcome [11]: inactive | outcome [12]: inactive | outcome [17]: inactive | outcome [13]: inactive | outcome [15]: inactive | outcome [16]: inactive

COc1cc(OC)nc(O[C@H](C(=O)O)C(OC)(c2ccccc2)c2ccccc2)n1
outcome [1]: inactive | outcome [2]: inactive | outcome [3]: inactive | Potency [4]: inactive | outcome [5]: inactive | Potency [6]: inactive | outcome [7]: inactive | outcome [8]: inactive | Potency [9]: inactive | Potency [10]: inactive | outcome [11]: inactive | outcome [12]: inactive | outcome [17]: inactive | outcome [13]: inactive | outcome [14]: inactive | outcome [16]: inactive

CC1(C)Oc2ccc(C#N)cc2[C@@H](N2CCCC2=O)[C@@H]1O
outcome [1]: inactive | outcome [2]: inactive | outcome [3]: inactive | Potency [4]: inactive | outcome [5]: inactive | Potency [6]: inactive | outcome [7]: inactive | outcome [8]: inactive | Potency [9]: inactive | Potency [10]: inactive | outcome [11]: inactive | outcome [12]: inactive | outcome [17]: inactive | outcome [13]: inactive | outcome [14]: inactive | outcome [16]: inactive

CC(=O)O[C@@H]1CC2CCC1(C)C2(C)C (stereo partly specified)
outcome [1]: inactive | outcome [2]: inactive | outcome [3]: inactive | Potency [4]: inactive | outcome [5]: inactive | Potency [6]: inactive | outcome [7]: inactive | outcome [8]: inactive | Potency [9]: inactive | Potency [10]: inactive | outcome [11]: inactive | outcome [12]: inactive | outcome [17]: inactive | outcome [13]: inactive | outcome [14]: inactive | outcome [16]: inactive

CCC(=O)Oc1ccc2c(c1)CC[C@@H]1[C@@H]2CC[C@@]2(C)[C@H]1C[C@@H](OC(=O)CC)[C@@H]2OC(=O)CC
outcome [1]: inactive | outcome [2]: inactive | outcome [3]: inactive | Potency [4]: inactive | outcome [5]: inactive | Potency [6]: inactive | outcome [7]: inactive | outcome [8]: inactive | Potency [9]: inactive | Potency [10]: inactive | outcome [11]: inactive | outcome [12]: inactive | outcome [17]: inactive | outcome [13]: inactive | outcome [14]: inactive | outcome [16]: inactive

CC(=O)Nc1ccc(OC(=O)c2ccccc2OC(C)=O)cc1
outcome [1]: inactive | outcome [2]: inactive | outcome [3]: inactive | Potency [4]: 23.7 µM (active) | outcome [5]: inactive | Potency [6]: inactive | outcome [7]: inactive | outcome [8]: inactive | Potency [9]: inactive | Potency [10]: inactive | outcome [12]: inactive | outcome [17]: inactive | outcome [13]: inactive | outcome [14]: inactive | outcome [15]: inactive | outcome [16]: inactive
